# Compound activity as filed in PubChem BioAssay.
# A selection: hits, their analogues and other compounds. The true share with any hit is near 10%.
# HPGD block: HPGD (human) dehydrogenase inhibition | P15428 | purified HPGD, NADH fluorescence kinetic, PGE2 substrate | Potency, µM, actives largely listed as inhibitors | 150,000 tested, 4.3% active | AID 894
# Target sequence (P15428 whole entry, looked up): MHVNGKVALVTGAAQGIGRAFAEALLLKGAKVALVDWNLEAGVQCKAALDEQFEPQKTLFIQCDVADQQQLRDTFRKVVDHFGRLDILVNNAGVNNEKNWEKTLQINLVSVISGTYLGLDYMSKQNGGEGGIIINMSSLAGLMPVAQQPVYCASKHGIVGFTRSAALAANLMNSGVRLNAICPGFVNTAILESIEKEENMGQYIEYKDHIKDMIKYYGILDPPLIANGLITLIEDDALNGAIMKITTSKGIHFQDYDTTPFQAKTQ
#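 20 nM HPGD preincubated 15 min at room temperature with compound in 50 mM Tris-HCl pH 8, 0.01% Tween 20. Started with 1 mM NAD+ and 30 uM prostaglandin E2; NADH fluorescence (360/450 nm) read 5 times over 30-s intervals, last minus first.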
# ALDH1A1 inh: blocks purified human ALDH1A1 activity | Purified ALDH1A1, NADH fluorescence, propionaldehyde substrate | Potency, µM (titrated, usually from 75.3 µM), most hits filed as inhibitors | 220,000 tested, 7.3% active
# PNC assembly inh: blocks assembly of the perinucleolar compartment; 140,000 tested, 3.1% active; PC3M PTB-GFP, PNC prevalence imaging, 16 h; active compounds read low; activity change (PNC), negative = inhibition, % at 10 µM;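 active = readout at or below -70, meaning at least 70% loss of cells showing the perinucleolar compartment, a nuclear body marking cancer cells; inconclusive = readout between -30 and a set limit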
#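 Compounds are pinned in duplicate onto adhered PC3M cells stably expressing GFP-tagged PTB and incubated 16 h at 37 C. Cells are then fixed, nuclei stained with Hoechst, and PNC-positive cells counted.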
# Lamin A splicing: LMNA splicing modulation | 200,000 tested, 0.01% active | HeLa LMNA splicing GFP/RFP minigene ratio, 48 h | Potency, µM (highest dose often 46.1 µM), usual class: inhibitors; active = well fitted inhibition curve with a large enough effect in the signal ratio, with a control signal flat, not every such curve was filed as active; inconclusive = small, poorly fitted or top-dose-only effect, or effect the other way, or a change in a side signal; the % refers to the signal ratio
#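 S3 HeLa cells stably expressing lamin A-EGFP splicing minigene plus DsRed2, 600 cells/well, 48 h compound exposure at 37C. Laser-scanning cytometry; analysed as GFP (500-530 nm)/RFP (575-640 nm) total intensity ratio; 0.5% DMSO vehicle.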
# IMPase cell inh: cell-permeable inhibitors of inositol monophosphatase (IMPase). CHO-M1 cells, IP1 accumulation, HTRF TR-FRET ratio. inhibition (IP1 accumulation), % at 46.1 µM. 120,000 tested, under 10 active. AID 901; active = well fitted curve in the direction sought with a large enough effect in the signal ratio, not every such curve was filed as active; inconclusive = small, poorly fitted or top-dose-only effect, or a change in a side signal; inactive = no such curve, though single readings can be large or run the other way; the % refers to the signal ratio;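 also: cells stimulated with carbachol in lithium chloride buffer; higher means more IMPase inhibition seen as more IP1 and lower FRET ratio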
# Target sequence (P97697 whole entry, looked up): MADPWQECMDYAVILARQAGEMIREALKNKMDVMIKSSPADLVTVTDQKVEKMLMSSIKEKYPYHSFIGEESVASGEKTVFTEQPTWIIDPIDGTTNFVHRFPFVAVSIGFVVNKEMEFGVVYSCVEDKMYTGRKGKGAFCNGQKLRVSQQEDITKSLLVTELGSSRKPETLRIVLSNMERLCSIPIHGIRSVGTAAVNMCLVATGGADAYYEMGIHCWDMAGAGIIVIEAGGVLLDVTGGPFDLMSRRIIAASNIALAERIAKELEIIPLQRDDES
#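 Measured: the HTRF emission ratio (665/620 nm) plus the 620 nm donor channel, each fitted to the Hill equation to give AC50. Cells were CHO-M1 given compounds up to 46 uM and a 30 min carbachol stimulation at 37C.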
# KinaseGlo FLuc: blocks Kinase-Glo luciferase, a counter-screen artifact. Q27757. Kinase-Glo luciferase, ATP luminescence, 8 min. 200,000 tested, 0.28% active. Potency, µM (highest dose often 38.3 µM), hits mostly inhibitors; active = well fitted inhibition curve with a large enough effect; inconclusive = small, poorly fitted or top-dose-only effect; also: nearly all actives have a fitted effect of over 60% in size
#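 Luminescence was the read-out, taken after 8-minute incubation at ambient temperature. Luciferase turned over luciferin with 10 uM ATP in imidazole pH 7.2 buffer containing KCl, MgCl2, Tween 20 and BSA.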
# Hits are given with their value; – = inactive; ? = inconclusive; · = no result shown; [ ] = dose if it differs, or a comment. Unless noted, calls follow the shape of the dose curve; as a rule, active = well fitted inhibition curve with a large enough effect (not every such curve was filed as active); inconclusive = small, poorly fitted or top-dose-only effect, or another doubt; inactive = no such curve, though single readings can be large or run the other way.
SMILES,HPGD block,ALDH1A1 inh,PNC assembly inh,Lamin A splicing,IMPase cell inh,KinaseGlo FLuc
O=C(NC1CCCC1)C1CCN(c2nccs2)CC1,14.1µM,–,–,–,–,–
Cn1nnnc1SCCCNCc1ccc(-c2cccc(Cl)c2)o1,·,·,·,–,·,·
CCOc1ccc(-c2nnc(SCc3nnc(-c4ccccc4)o3)n2-c2ccccc2F)cc1,13µM,–,–,–,–,–
O=S(=O)(c1ccccc1)n1nc(-c2ccc(Cl)cc2)nc1NCc1ccccc1,·,·,·,·,–,·
N[C@H](C(=O)O)c1ccc(C(=O)O)cc1,–,–,·,·,–,–
CCC(C)(C)n1nnnc1CN1CCC(NC(=O)c2ccccc2C)CC1,–,?,-100,–,–,–
CCOC(=O)C1CCN(c2ncnc3c2nnn3Cc2ccccc2Cl)CC1,·,?,·,–,·,–
CN(Cc1ccccc1)c1ncc(C=O)s1,·,7.1µM,·,·,·,–
CCOC(=O)c1ccc(NC(=S)N2CCSC2c2c(F)cc(F)cc2F)cc1 (stereo not given),–,–,?,?,·,–
CCN(CC)CCn1c(-c2ccccc2)nc2c(NCCO)nc(C)nc21,?,?,·,·,·,–
CN(C)c1ncc2nc(-c3ccc(F)cc3)c(=O)n(C[C@H]3CCCO3)c2n1,·,?,·,–,·,·
COc1cccc(C(=O)Nc2ccc(C(=O)OCc3cc(=O)n4cc(C)sc4n3)cc2)c1,·,·,·,–,·,·
Nc1nc(SCC(=O)N2CCCc3ccccc32)[nH]c(=O)c1-c1ccccc1,–,22µM,–,–,–,–
O=C1COc2cc(S(=O)(=O)CCC(=O)NC3CCCCC3)c(Cl)cc2N1,·,·,·,–,·,·
O=C(COC(=O)Cc1ccsc1)NCC1CCCCC1,–,?,-90,–,–,–
O=C(Nc1cccc(C(F)(F)F)c1)c1cc(CN2CCOCC2)on1,·,·,·,–,·,·
COc1cccc(C(c2sc3nc(C)nn3c2O)N2CCc3ccccc3C2)c1 (stereo not given),11µM,?,–,–,–,–
COC(=O)c1c(NC(=O)Cn2cnc([N+](=O)[O-])n2)sc2c1CCC(C)C2 (stereo not given),11µM,–,?,–,·,–
CN(C)NC(=S)NC(=O)C12CC3CC(CC(C3)C1)C2,·,28µM,·,?,·,–
CC(O)CN1C(=O)C(CC(=O)Nc2ccc(Cl)cc2)SC1=Nc1ccccc1 (stereo not given),–,22µM,–,–,–,–
NCCC[C@@H](CC(=O)N[C@@H]1CCCC[C@H]1C(=O)N[C@H](CC(=O)N[C@@H](CCC(=O)O)CC(=O)O)Cc1ccccc1)NC(=O)C[C@H](Cc1ccccc1)NC(=O)[C@@H]1CNCC[C@H]1N,–,–,·,·,·,–
Cc1noc(C)c1-c1cc(NCCN2CCOCC2)ncn1,·,20µM,·,–,·,·
CCOC(=O)c1c(CC(C)C)csc1NC(=O)C(C)C,–,–,–,–,–,–
COc1cc(C(=O)N2c3ccccc3CC2C)cc(OC)c1OC (stereo not given),–,–,-82.0,–,–,–
Cc1ccc(NC(=S)Nc2ccc3cn[nH]c3c2)cc1C,·,?,?,–,–,·
SMILES,HPGD block,ALDH1A1 inh,PNC assembly inh,Lamin A splicing,IMPase cell inh,KinaseGlo FLuc
O=C(Nc1ccc(N2CCOCC2)cc1)c1cn2ccccc2n1,–,–,–,–[0.0737 µM],–,4.5µM
CCOc1c(Cl)cc(C(=O)Nc2ccccc2C(=O)O)cc1Cl,14µM,?,–,?,–,–
Cc1ccc(NC(=O)Cn2c(=S)[nH]c3ccccc32)cc1,·,10µM,·,·,·,–
Cc1nnc2c3ccccc3c(-c3cccs3)nn12,·,–,·,7.94µM,·,–
N[C@H](Cc1ccc(F)cc1)C(=O)O,·,·,·,·,–,·
Cc1nc2cnc(N(C)C)nc2n(C[C@H]2CCCO2)c1=O,·,?,·,–,·,·
O=C(O)c1ccccc1C(=O)Nc1cccc([N+](=O)[O-])c1,·,–,·,·,·,·
COc1ccc(C(=O)c2no[n+]([O-])c2C(=O)c2ccc(OC)cc2)cc1,?,1µM,–,?,–,–
CN=c1scc(C)n1/N=C/c1ccc(O)cc1,–,–,–,?,–,–
